An excerpt weighted towards active compounds, which were near 4.3% of everything screened.
MazEF act = increases E. coli MazEF RNase cleavage of RNA. FAM/BHQ RNA-DNA oligo cleavage fluorescence, 5 h. activation, % at 20 µM. hit rate 0.32% among 350,000; in the data active = activation above about 50%
Bead autofluor = compound fluorescence in toxin protease inhibitor counterscreen | fluorescence intensity (test concentration not listed) | hit rate 3.1% among 360,000 | compound autofluorescence counterscreen, microsphere flow cytometry; active compounds read high | AID 624483; in the data active = fluorescence intensity above about 16000; inconclusive = no clear call, values can overlap the other calls
Anthrax LF inh2 = anthrax lethal factor protease inhibition. hit rate 0.12% among 360,000. P15917. multiplex microsphere protease cleavage assay, LF. inhibition, % at 10 µM. AID 588501; also: plate controls were buffer without enzyme for full effect and enzyme alone for no effect
Target sequence (P15917 whole entry, looked up): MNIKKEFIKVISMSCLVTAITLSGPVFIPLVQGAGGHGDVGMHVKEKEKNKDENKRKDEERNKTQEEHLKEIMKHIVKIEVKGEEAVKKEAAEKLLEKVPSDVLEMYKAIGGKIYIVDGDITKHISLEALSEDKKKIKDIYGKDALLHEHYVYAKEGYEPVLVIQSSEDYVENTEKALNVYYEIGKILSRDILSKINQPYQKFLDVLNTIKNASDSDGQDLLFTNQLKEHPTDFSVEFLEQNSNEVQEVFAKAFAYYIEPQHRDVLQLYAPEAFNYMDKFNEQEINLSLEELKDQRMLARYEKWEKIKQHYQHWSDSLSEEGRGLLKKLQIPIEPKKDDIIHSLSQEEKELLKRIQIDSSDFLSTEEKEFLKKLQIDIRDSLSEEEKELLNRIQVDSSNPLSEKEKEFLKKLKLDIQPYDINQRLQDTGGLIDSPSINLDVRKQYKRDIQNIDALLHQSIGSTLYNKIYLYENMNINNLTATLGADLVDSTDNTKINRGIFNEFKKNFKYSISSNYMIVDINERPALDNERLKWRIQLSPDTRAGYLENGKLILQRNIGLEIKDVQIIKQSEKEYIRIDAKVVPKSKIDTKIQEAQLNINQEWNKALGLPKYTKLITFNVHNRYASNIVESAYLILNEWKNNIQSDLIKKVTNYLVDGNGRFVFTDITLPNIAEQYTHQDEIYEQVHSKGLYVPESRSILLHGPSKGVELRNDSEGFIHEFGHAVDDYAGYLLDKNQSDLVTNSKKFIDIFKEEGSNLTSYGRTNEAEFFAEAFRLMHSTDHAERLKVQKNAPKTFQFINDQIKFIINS
BoNT-F LC inh = BoNT F light chain protease inhibition; Multiplex microsphere protease cleavage assay, flow cytometry; inhibition, % at 10 µM; hit rate 0.22% among 360,000; in the data active = inhibition above about 35%, passing the limit was not always enough; inconclusive = no clear call, values can overlap the other calls; also: plate controls were buffer without enzyme for full effect and enzyme alone for no effect
PfHsp40 rescue = compounds rescuing yeast from Plasmodium falciparum HSP40 toxicity | AID 504582 | growth rescue, % at 12.5 µM | hit rate 0.68% among 340,000 | S. cerevisiae expressing PfHsp40, growth rescue, ATP luminescence; in the data active = growth rescue above about 28%, passing the limit was not always enough; inconclusive = no clear call, values can overlap the other calls;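 also: yeast W303a lacking pdr1 and pdr3 grown in galactose medium; growth measured after three days at 30 °C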
BoNT A protease = BoNT A light chain protease inhibition | hit rate 0.17% among 360,000 | inhibition, % at 10 µM | multiplex microsphere protease substrate cleavage, flow cytometry | AID 588499; also: plate controls were buffer without enzyme for full effect and enzyme alone for no effect
The depositor's hits bear a star; ? = inconclusive; . = no result shown. Rule as the data show it, unless noted: active = inhibition above about 30%; inconclusive = no clear call, values can overlap the other calls; inactive = below that.

SMILES | MazEF act | Bead autofluor | Anthrax LF inh2 | BoNT-F LC inh | PfHsp40 rescue | BoNT A protease
O=C1/C(=C/c2cccc(Br)c2)SC(=S)N1CCC(=O)N(CCO)c1ccccc1 | -6.6 | 3084 | -0.6 | -3.9 | 0.1 | -0.5
Cc1ccccc1NC(=O)c1cccc(S(C)(=O)=O)c1 | 9.2 | 4707 | -2.3 | 2.8 | -1.0 | -0.6
CC1(C)NC(=S)NC1=S | 10.9 | 2961 | 0.2 | -3.9 | 0.2 | 0.0
NC(=O)c1ccccc1OCC(=O)N1CCC(Cc2ccccc2)CC1 | 5.0 | ? | -2.2 | -3.8 | 0.4 | 0.6
Cc1c(C2N3CC4(C)CN2CC(C)(C3)C4=O)c2ccccc2n1C (stereo unspecified) | 21.5 | 22039* | -9.8 | 1.8 | -0.6 | 1.3
Cc1nn(Cc2ccc([N+](=O)[O-])cc2)c(=O)n1-c1cccc(Cl)c1 | -2.1 | 3115 | 2.6 | -8.6 | -1.3 | 0.1
COC(=O)c1c(NC(=O)c2nn(C)cc2Cl)sc2c1CCCC2 | 0.7 | 20893* | -5.8 | 4.9 | 0.3 | ?
O=C(OCc1nnc(-c2ccc([N+](=O)[O-])cc2)o1)C1CCN(C(=O)c2ccc(F)cc2)CC1 | 9.1 | . | . | . | -0.7 | .
COCC(=O)N(Cc1cc2ccc(C)cc2[nH]c1=O)c1ccc(OC)cc1 | -2.3 | 23081* | -1.7 | 0.7 | 0.3 | ?
COC(=O)c1ccc2c(=O)n(CCCCCC(=O)N3CCN(c4ccccc4)CC3)c(=O)[nH]c2c1 | -4.8 | 2890 | -3.9 | -7.7 | 2.2 | -1.0
CNC(=O)[C@@]1(C)C=C[C@@H](Cc2ccccc2)N1C(=O)OC | -5.2 | 3724 | -0.2 | -1.0 | -0.9 | 0.1
CC(C)Nc1nc(NC(C)C)nc(NS(=O)(=O)c2ccc(N)cc2)n1 | -1.3 | ? | 3.9 | 16.7 | -0.6 | 2.2
COc1ccc(C(=O)NCCn2cc(SCC(=O)Nc3cc(C)on3)c3ccccc32)cc1OC | -3.1 | 3775 | -0.4 | ? | -1.1 | 0.6
COc1ccc(-n2c(/C=C/c3ccc(O)c(OC)c3)nc3ccccc3c2=O)cc1 | -31.1 | 2862 | -0.7 | 35.8* | 0.7 | 1.9
Cc1[nH][nH]c(=O)c1C(c1c(C)[nH][nH]c1=O)c1cn(Cc2ccccc2Cl)c2ccccc12 | 70.6* | 2189 | -3.4 | -7.9 | 0.5 | 0.4
CCOc1ccc(C(=O)C[n+]2cccc3cc(C)ccc32)cc1 | -0.7 | 25078* | 12.0 | 79.2* | 0.1 | -18.1
N#Cc1ccccc1Cn1c(-c2cscn2)nc2ccccc21 | 9.4 | 22811* | -1.1 | -3.2 | 0.7 | ?
COc1ccc(S(=O)(=O)N2CCOC23CCN(C(=O)c2ccccc2OC)CC3)cc1 | -1.7 | ? | -5.1 | -7.9 | 1.3 | -2.5
CCCCOc1ccc(C(=O)Oc2ccc(C)nc2)cc1 | 0.4 | 10901 | -0.4 | -3.1 | 1.6 | -0.4
O=C(NCc1nnnn1-c1ccc(F)c(F)c1)c1ccc(S(=O)(=O)N2CCOCC2)cc1 | 0.4 | 5608 | 2.3 | -3.5 | -0.5 | -3.1
Cc1cccn2c(=O)c(/C=C(\C#N)S(=O)(=O)c3ccccc3)c(N3CCC(C(N)=O)CC3)nc12 | -1.9 | 18714* | 1.0 | 5.9 | 0.4 | 4.6
Cc1ccccc1Nc1nn2c(=O)c3ccccc3nc2s1 | 30.6 | 23125* | 0.4 | -2.4 | 1.1 | 0.0
COc1ccc(Cn2c(SCc3ccccc3C)nc3cc(OC)c(OC)cc3c2=N)cc1 | . | . | . | . | 2.1 | .
C=C1CCC(C)C(C)(CCC2=CCOC2=O)C/C=C\C=C/1C(=O)O (stereo unspecified) | 12.6 | 5469 | -0.6 | -6.4 | 0.0 | 0.3
CCN(CC)S(=O)(=O)c1ccc(/C(O)=C2/C(=O)C(=O)N(CCOC)C2c2ccccc2)cc1 (stereo unspecified) | 3.8 | 2493 | 0.2 | 1.7 | 96.8* | -0.3
O=C(COc1ncnc2sccc12)Nc1cccc(S(=O)(=O)N2CCOCC2)c1 | -1.0 | 5474 | 0.1 | -11.8 | -1.1 | 6.4
COc1cccc(NC(=O)CN(C)C(=O)c2ccc3ccccc3c2)c1 | 2.3 | 23982* | 0.1 | -4.9 | 7.7 | -1.5
CCCOc1ccc(-c2nc(C#N)c(NCC3CCCO3)o2)cc1 (stereo unspecified) | 0.1 | 24772* | -2.5 | -4.4 | 4.2 | -4.7
O=C(NC1CCCC1)C1CCCN(S(=O)(=O)c2ccc(F)cc2)C1 (stereo unspecified) | 11.2 | 3413 | -4.8 | -0.5 | -1.0 | 0.4
